Screening data from PubChem BioAssay.
BAZ2B block: qHTS Assay for Inhibitors of BAZ2B. Bromodomain adjacent to zinc finger domain protein 2B (Homo sapiens), Q9UIF8. AlphaScreen BAZ2B-H3K14Ac peptide displacement. Potency, µM (highest dose often 114 µM), inactives show at the top dose activity change, negative = inhibition, most hits filed as inhibitors. hit rate 4.4% among 360,000; note: % is set by controls: 0 for no effect and ±100 for the full control effect; nearly all actives have a fitted effect of over 60% in size
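AlphaScreen luminescence quantifies BAZ2B engagement of H3K14Ac peptide; the protein and biotinylated peptide are both at 50 nM final, buffer PBS pH 7.4 with 0.01% Tween-20, all steps at room temperature.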
G9a inh: qHTS Assay for Inhibitors of Histone Lysine Methyltransferase G9a; Histone-lysine N-methyltransferase EHMT2 (Homo sapiens), Q96KQ7; G9a H3K9 monomethylation, AlphaScreen, 2 h; Potency, µM (highest dose often 102 µM), without a hit: top-dose activity, negative = inhibition, actives largely listed as inhibitors; hit rate 8.8% among 350,000; AID 504332, 2011; note: % is set by controls: 0 for no effect and ±100 for the full control effect; nearly all actives have a fitted effect of over 75% in size
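Compounds were preincubated with 20 nM G9a for 15 min, after which biotinylated H3K9 peptide (500 nM) and SAM (20 uM) started a 2 h room-temperature reaction. Monomethylated product was quantified by antibody-based AlphaScreen chemiluminescence.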
JMJD2A Tudor inh: qHTS Assay for Inhibitors of JMJD2A-Tudor Domain; Lysine-specific demethylase 4A (Homo sapiens), O75164; AlphaScreen JMJD2A-Tudor / H3K4me3 peptide binding; Potency, µM (top dose mostly 114 µM), inactives show at the top dose activity change, negative = inhibition, usual class: inhibitors; hit rate 4.4% among 390,000; note: % is set by controls: 0 for no effect and ±100 for the full control effect; nearly all actives have a fitted effect of over 50% in size
HP1b binding inh: HTS for Inhibitors of HP1-beta Chromodomain Interactions with Methylated Histone Tails; AID 540317, 2011; Potency, µM (top dose mostly 114 µM), inactives show at the top dose activity change, negative = inhibition, most hits filed as inhibitors; Chromobox protein homolog 1 (Homo sapiens), P83916; AlphaScreen HP1-beta / biotin-H3K9me3 peptide binding; hit rate 0.56% among 390,000; note: nearly all actives have a fitted effect of over 70% in size
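HP1-beta protein (50 nM final) preincubated 30 min at room temperature with biotinylated H3(1-18)K9me3 peptide (50 nM) in PBS pH 7.4, 0.01% Tween-20, then compound added for 30 min. AlphaScreen streptavidin donor/nickel chelate acceptor beads (10 ug/mL final), 30 min dark, luminescence read.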
L3MBTL1 inh: qHTS Assay for the Inhibitors of L3MBTL1. Potency, µM (highest dose often 57.1 µM), without a hit: top-dose activity, negative = inhibition, most hits filed as inhibitors. AlphaScreen L3MBTL1–H3K9me1 peptide binding. Lethal(3)malignant brain tumor-like protein 1 (Homo sapiens), Q9Y468. hit rate 0.66% among 230,000; note: % is set by controls: 0 for no effect and ±100 for the full control effect; nearly all actives have a fitted effect of over 60% in size
Target sequence (Q9Y468 whole entry, looked up): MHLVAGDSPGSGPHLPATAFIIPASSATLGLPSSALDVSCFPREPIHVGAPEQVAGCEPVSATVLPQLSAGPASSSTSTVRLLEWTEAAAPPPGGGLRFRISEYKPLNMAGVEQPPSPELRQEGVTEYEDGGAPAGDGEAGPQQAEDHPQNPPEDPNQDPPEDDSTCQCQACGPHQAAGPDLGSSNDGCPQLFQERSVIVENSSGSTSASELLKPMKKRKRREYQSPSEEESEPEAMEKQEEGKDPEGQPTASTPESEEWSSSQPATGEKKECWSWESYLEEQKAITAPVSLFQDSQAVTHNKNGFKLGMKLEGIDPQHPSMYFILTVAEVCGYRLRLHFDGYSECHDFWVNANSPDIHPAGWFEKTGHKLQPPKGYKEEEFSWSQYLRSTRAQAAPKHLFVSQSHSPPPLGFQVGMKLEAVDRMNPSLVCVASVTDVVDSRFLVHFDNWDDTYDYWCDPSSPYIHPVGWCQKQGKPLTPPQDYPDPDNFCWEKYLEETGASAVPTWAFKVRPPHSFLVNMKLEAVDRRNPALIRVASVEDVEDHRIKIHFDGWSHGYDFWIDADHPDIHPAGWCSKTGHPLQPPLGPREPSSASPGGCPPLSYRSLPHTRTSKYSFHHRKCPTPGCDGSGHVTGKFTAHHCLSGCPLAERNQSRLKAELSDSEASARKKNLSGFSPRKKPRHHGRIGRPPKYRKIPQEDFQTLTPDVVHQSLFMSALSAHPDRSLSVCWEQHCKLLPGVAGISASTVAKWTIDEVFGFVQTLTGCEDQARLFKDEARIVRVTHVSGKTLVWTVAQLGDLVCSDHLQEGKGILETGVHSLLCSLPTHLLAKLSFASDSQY
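AlphaScreen assay: L3MBTL1 (50 nM final) was preincubated 30 min at room temperature with biotinylated H3(1-15)K9me1 peptide (75 nM final), then 30 min with library compounds; streptavidin donor and nickel chelate acceptor beads (10 ug/mL final) added, 30 min dark.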
Sfp PPTase inh: qHTS Assay for Inhibitors of Bacillus subtilis Sfp phosphopantetheinyl transferase (PPTase) | 4'-phosphopantetheinyl transferase ffp (Bacillus subtilis), Q9F4F7 | Biochemical Sfp PPTase activity, qHTS | Potency, µM, for the others: largest response in the series, negative = inhibition, actives largely listed as inhibitors | hit rate 3.5% among 310,000 | AID 1490, 2009;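 note: the enzyme is Sfp with the accession as filed and its product quenches rhodamine fluorescence; 0% = enzyme reaction without inhibitor and -100% = no enzyme wells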
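Reaction rates are the 30-min fluorescence difference (ex 525, em 598 nm) in wells containing 15 nM Sfp, 5 uM rhodamine-CoA and 12.5 uM BHQ-2-YbbR at pH 7.6 with 10 mM MgCl2.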
The depositor's hits bear a star; ? = inconclusive; / = not tested or not shown; ! = repeats disagree; [ ] = dose if it differs, or a comment. Hits are enriched below; roughly 12% of the tested compounds scored in any of these assays. Calls come from the whole dose curve; as a rule, active = well fitted curve in the direction sought with a large enough effect; inconclusive = small, poorly fitted or top-dose-only effect, or another doubt; inactive = no such curve, though single readings can be large; an effect the other way counts as inactive or inconclusive. Potency is the fitted concentration of half-maximal effect.

SMILES	BAZ2B block	G9a inh	JMJD2A Tudor inh	HP1b binding inh	L3MBTL1 inh	Sfp PPTase inh
Cc1ccc(-n2c(CNc3ccc(C)c(Cl)c3)n[nH]c2=S)cc1	?	50µM*	?	11%	-12%	6%
COCCCNCCCOc1ccc(Cl)cc1Br	?	?	0.89µM*	?	1%	-12%
CC(C)CC(=O)N1CCN(c2ccc([N+](=O)[O-])c(NCc3ccccc3)c2)CC1	/	/	50µM*	?	/	/
Cc1cc2nc(C)n(CCCNC(=O)Nc3cccc4ccccc34)c2cc1C	-11%	-27%	50µM*	4%	/	-29%
CC(C)(C)n1nnnc1C(c1ccncc1)N1CCN(c2ccc(O)cc2)CC1 (stereo unspecified)	-10%	?	45µM*	?	/	16µM*
O=C(O)C1CCCN1S(=O)(=O)c1cccc(S(=O)(=O)N2CCCC2C(=O)O)c1 (stereo unspecified)	-8%	3.2µM*	-13%	65%	-2%	22%
CC[n+]1ccccc1/C=C/c1ccc(N(C)C)cc1	?	28µM*	?	-1%	/	-5%
COc1ccc(N2CCN(CC(=O)N3c4ccccc4CC3C)CC2)cc1 (stereo unspecified)	35µM*	8.9µM*	2.8µM*	25µM*	/	-12%
COc1ccc(N=Nc2c(N)nn(C)c2N)cc1	/	/	?	79µM*	/	/
Cc1ccc2c(c1)C1CN(C)CCC1N2Sc1ccccc1[N+](=O)[O-] (stereo unspecified)	16µM*	?	32µM*	?	/	1%
Cc1ccc(N(CC(=O)Nc2ccccc2-c2ccccc2)S(=O)(=O)c2ccccc2)c(C)c1	-27%	8.9µM*	-14%	8%	-6%	14%
O=C(c1ccco1)N(CCC(c1ccccc1)c1ccco1)Cc1ccccc1 (stereo unspecified)	50µM*	?	56µM*	-1%	?	50µM*
COc1ccc(/C=N/NC(=O)CC(=O)NCc2cccnc2)cc1	1%	-11%[0.0925 µM]	7%	29%	21%	-4%
O=C(CCS(=O)(=O)c1ccc(Br)cc1)NCCc1ccccc1	?	50µM*	40µM*	?	/	16%
COc1ccc(Cl)cc1Nc1sc(C(=O)c2ccccc2)c(N)c1C(=O)Nc1ccccc1	?	16µM*	?	?	/	/
O=C(NC(=S)Nc1ccccc1Br)c1ccco1	3%	45µM*	-13%	10%	/	16%
O=C(CCc1ccccc1)Nc1nccs1	5%	-4%[0.501 µM]	2%	38%	-8%[2.29 µM]	4%
CCc1ccc(-n2c(SCc3ccccc3Cl)nc3[nH]ncc3c2=O)cc1	-33%	-21%[59 µM]	-35%	37%	/	/
Cc1ccc(NC(=O)CCn2c(=O)[nH]c3ccsc3c2=O)cc1	-10%	2%	-15%	36%	37%	5%
CCOC(=O)c1sc2nc(N3CCOCC3)c3c(c2c1N)CCCC3	3%	2%	11%	56%	7%	7%
COc1ccc(NC(=S)N(Cc2ccc(N(C)C)cc2)Cc2ccco2)cc1	32µM*	?	50µM*	?	?	-7%
O=C(Cn1c2ncccc2c(=O)n1-c1ccccc1)NCc1ccccc1Cl	5%	7%[59 µM]	4%	15%	/	/
Cc1ccc(NC(=S)N(CCCN2CCCC2)Cc2cccn2Cc2ccc(Cl)cc2)cc1Cl	?	32µM*	?	-5%	/	3%
CCOC(=O)N1CCN(C(=O)/C(=C/c2ccc(F)cc2)NC(=O)c2ccccc2)CC1	-4%	0%	-3%	25%	/	6%
COc1ccc(NC(=O)Cn2c(=O)oc3cc(S(=O)(=O)N4CCCC4)ccc32)cc1OC	-17%	-21%[59 µM]	-23%	5%	/	/
SMILES	BAZ2B block	G9a inh	JMJD2A Tudor inh	HP1b binding inh	L3MBTL1 inh	Sfp PPTase inh
S=c1[nH]nc(COc2ccccc2)n1/N=C/c1cccc(Cl)c1Cl	-19%	?	?	-6%	/	-2%
CC1(C)CC(=O)C2=C(C1)OC1=C(C(=O)CC(C)(C)C1)C2c1cc([N+](=O)[O-])cc([N+](=O)[O-])c1O	21%	59%[12.7 µM]	-11%[11.4 µM]	?	-19%	11µM*
Cc1ccccc1Nc1c(-c2ccc(Cl)s2)nc2ccccn12	/	/	-13%	12%	/	/
COc1ccc(F)cc1S(=O)(=O)Nc1cc2c3c(c1)CCN3C(=O)CC2	-4%	45µM*	-6%	13%	11%	/
CNc1ccc(Br)cc(C(=O)/C=C/c2cc(OC)ccc2OC)c1=O	28µM*	4.5µM*	25µM*	-30%	14µM*	-7%
Cc1ccc2c(Cl)cc(Cl)c(OCC(=O)Nc3cc(S(=O)(=O)N(C)C)ccc3C)c2n1	2%	71µM*	-22%	52%	-5%	?
O=C(CSc1nc2ncc(Br)cc2[nH]1)c1ccc([N+](=O)[O-])cc1	?	14µM*	?	?	-4%	-10%
COc1ccc(/C=N/NC(=O)c2ccncc2)c(OC)c1	3%	-17%	-8%	50%	/	4%
O=C(Nc1nc(-c2ccccn2)cs1)C1CC1	50µM*	9%	56µM*	47%	-10%	-12%
CCc1ccc(OCC(=O)O/N=C(\N)c2ccncc2)c(Br)c1	-5%	-102%	9%	46%	/	-2%
Cc1nc2scc(-c3cccs3)c2c(=O)n1CC(=O)O	6%	-3%[59 µM]	0%	37%	/	-20%
O=C(c1ccc2c(=O)n(Cc3ccccc3)c(=S)[nH]c2c1)N1CCOCC1	-2%	?	-4%	35%	/	-6%
COc1ccc(CNC2c3ccccc3-c3ccccc32)cc1OC	-28%	?	-19%	-3%	/	16%
